Read-out in assay [1]: Monocyte Chemoattractant Protein-1 (MCP1), CCL2 (gene 6347)
The assay is described as follows: BSK_hDFCGF_MCP1: BioMAP Diversity Plus: hDFCGF Assay for Monocyte Chemoattractant Protein-1 (MCP1) Biomarker Activity (AID 2284285). To be noted: primary human foreskin fibroblasts. The method in brief:
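Human foreskin fibroblasts (hDFCGF system) were exposed to compound and secreted MCP-1 was measured by ELISA after 24 hours. Activity was fitted relative to DMSO. Cytotoxicity was checked by SRB total-protein staining in parallel cultures.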

Read-out in assay [2]: Intercellular Adhesion Molecule 1 (ICAM1), ICAM1 (gene 3383)
Kind of assay: BSK_hDFCGF_ICAM1: BioMAP Diversity Plus: hDFCGF Assay for Intercellular Adhesion Molecule 1 (ICAM1) Biomarker Activity (AID 2284287). To be noted: primary human foreskin fibroblasts. An outline of the steps:
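Primary human foreskin fibroblasts (hDFCGF system) dosed with chemical; ICAM-1 quantified by ELISA at 24 h relative to DMSO. Parallel SRB total-protein staining to assess overt cytotoxicity.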

Read-out in assay [3]: TIMP metallopeptidase inhibitor 2 (TIMP2), TIMP2 (gene 7077)
Kind of assay: BSK_hDFCGF_TIMP2: BioMAP Diversity Plus: hDFCGF Assay for TIMP metallopeptidase inhibitor 2 (TIMP2) Biomarker Activity (AID 2284289). Conditions: primary human foreskin fibroblasts. The method in brief:
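Primary human foreskin fibroblasts in the hDFCGF system, dosed for 24 h; TIMP-2 level measured by ELISA, fitted in the positive direction against DMSO; cytotoxicity checked in parallel by sulforhodamine B total protein staining.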

Read-out in assay [4]: Interleukin-1 alpha (IL1a), IL1A (gene 3552)
Kind of assay: BSK_IMphg_IL1a: BioMAP Diversity Plus: IMphg Assay for Interleukin-1 alpha (IL1a) Biomarker Activity (AID 2284290). To be noted: primary human endothelial cells with macrophages. An outline of the steps: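 Human venular endothelial cells co-cultured with macrophages, IMphg system. IL-1α is measured by ELISA 24 h after dosing and fitted in the positive direction against DMSO. Cytotoxicity is assessed by SRB staining of parallel cultures.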

Read-out in assay [5]: E-selectin (Homo sapiens) (UniProt P16581)
The assay is described as follows: BSK_IMphg_ESelectin: BioMAP Diversity Plus: IMphg Assay for Eselectin Biomarker Activity (AID 2284291). Conditions: primary human endothelial cells with macrophages. An outline of the steps:
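Human venular endothelial cell–macrophage co-culture, E-selectin measured by ELISA 24 h after chemical dosing. Signal fitted in the positive direction against DMSO as negative control and baseline.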

Assay [6] in a line: BSK_IMphg_SRB: Viability Assessment in the BioMAP Diversity Plus: IMphg Assay (AID 2284292).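 Further: measured one day after compound addition.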 Conditions: primary human endothelial cells with macrophages. The method in brief:
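Human venular endothelial cells with macrophages, 24 h after chemical dosing; total protein by 0.1% SRB staining after 10% TCA fixation, read at 560 nm. Positive-direction fitting versus DMSO baseline.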

Read-out in assay [7]: Macrophage colony-stimulating factor (MCSF), CSF1 (gene 1435)
The assay is described as follows: BSK_IMphg_MCSF: BioMAP Diversity Plus: IMphg Assay for Macrophage colony-stimulating factor (MCSF) Biomarker Activity (AID 2284293). To be noted: primary human endothelial cells with macrophages. An outline of the steps:
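Co-culture of human venular endothelial cells and macrophages, 24 hours of chemical exposure. M-CSF quantified by ELISA, with parallel SRB total-protein staining for cytotoxicity; activity fitted relative to DMSO.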

Read-out in assay [8]: Interleukin-10 (IL10), IL10 (gene 3586)
The assay is described as follows: BSK_IMphg_IL10: BioMAP Diversity Plus: IMphg Assay for Interleukin-10 (IL10) Biomarker Activity (AID 2284294). Conditions: primary human endothelial cells with macrophages. The method in brief:
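Human venular endothelial cells cocultured with macrophages, dosed 24 h; IL-10 measured by ELISA, activity relative to DMSO. Cytotoxicity assessed in parallel cultures by sulforhodamine B total-protein staining.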

A short description of assay [9]: BSK_IMphg_SRB.Mphg: Macrophage Viability Assessment in the BioMAP Diversity Plus: IMphg Assay (AID 2284295). Conditions: primary human endothelial cells with macrophages. An outline of the steps:
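Venular endothelial cells co-cultured with macrophages, read 24 h after dosing. Total protein measured by 0.1% SRB staining after 10% TCA fixation, absorbance at 560 nm. Fitted in positive direction against DMSO baseline.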

Read-out in assay [10]: Thrombomodulin, THBD (gene 7056)
The assay is described as follows: BSK_LPS_Thrombomodulin: BioMAP Diversity Plus: LPS Assay for Thrombomodulin Biomarker Activity (AID 2284296). Conditions: primary human HUVEC with PBMC. An outline of the steps:
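Human umbilical vein endothelial cells co-cultured with PBMC and stimulated with LPS; cell-surface thrombomodulin measured by ELISA 24 hours after compound. Gain or loss versus DMSO; cytotoxicity checked by SRB staining in parallel cultures.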

Read-out in another assay: CD69, CD69 (gene 969)
Kind of assay: BSK_LPS_CD69: BioMAP Diversity Plus: LPS Assay for CD69 Biomarker Activity (AID 2284303). Conditions: primary human HUVEC with PBMC. An outline of the steps:
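Human umbilical vein endothelial cells co-cultured with PBMC under LPS stimulation, chemical exposure 24 h; cell-surface CD69 measured by ELISA and fitted in the positive direction versus DMSO.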

Assay [11] in a line: IUF_NPC2c_oligodendrocyte_migration_120hr: Leibniz Research Institute for Environmental Medicine (IUF) 120-hour Neural Progenitor Cell Migration Assay for Oligodendrocyte Migration (NPC2c) (AID 2284297).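 Further: O4-positive oligodendrocyte migration distance divided by radial glia migration distance.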 An outline of the steps:
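Using fetal brain neural progenitor spheres differentiating in N2 medium at 37C, compounds were present for 120 h. Oligodendrocyte migration distance, normalized to radial glia migration, was measured from imaged O4 staining.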

Assay [12] is described as follows: IUF_NPC2a_radial_glia_migration_120hr: Leibniz Research Institute for Environmental Medicine (IUF) 120-hour Neural Progenitor Cell Migration Assay for Radial Glia Migration (NPC2a) (AID 2284298). The method in brief: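 Exposure of 0.3 mm primary hNPC spheres runs day 0 to 120 h with a half-volume medium change at day 3. Fixed cells get Hoechst staining; high-content analysis of nuclear positions yields radial glia migration distance per well, compared against DMSO controls.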

Assay [13] can be described thus: IUF_NPC2a_radial_glia_migration_72hr: Leibniz Research Institute for Environmental Medicine (IUF) 72-hour Neural Progenitor Cell Migration Assay for Radial Glia Migration (NPC2a) (AID 2284299). The method in brief: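 Migration out of plated human neural progenitor spheres is scored at 72 h as the distance in um from the sphere core edge to the edge of the migration area. Values are the mean of four manual measurements per well, normalised to DMSO.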

A short description of assay [14]: IUF_NPC2b_neuronal_migration_120hr: Leibniz Research Institute for Environmental Medicine (IUF) 120-hour Neural Progenitor Cell Migration Assay for Neuron Migration (NPC2b) (AID 2284300). The method in brief: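 Fetal human NPC spheres migrate on PDL/laminin during 120 h compound treatment; neuronal migration distance, glia-normalized, scored versus DMSO control.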

A short description of assay [15]: IUF_NPC3_neuronal_differentiation_120hr: Leibniz Research Institute for Environmental Medicine (IUF) 120-hour Neuronal Differentiation Assay (NPC3) (AID 2284301). The method in brief: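 Primary human fetal neural progenitor spheres (GW 16-19, 0.3 mm) plated on poly-D-lysine/laminin in N2 medium, exposed from day 0 for 120 h with half-medium refresh at day 3. TUBB3+ cells as percent of Hoechst nuclei in migration area; DMSO baseline.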

Assay [16] in a line: IUF_NPC4_neurite_length_120hr: Leibniz Research Institute for Environmental Medicine (IUF) 120-hour Neuronal Morphology Assay for Neurite Length (NPC4) (AID 2284302). An outline of the steps: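 Human fetal cortex (GW 16-19) neural progenitor spheres, 0.3 mm, were plated on poly-D-lysine/laminin in N2 differentiation medium and exposed from day 0 for 120 h, half-feeding at day 3. Mean TUBB3+ neurite length (µm) came from skeletonized images, relative to DMSO.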

Assay [17] can be described thus: IUF_NPC5_oligodendrocyte_differentiation_120hr: Leibniz Research Institute for Environmental Medicine (IUF) 120-hour Oligodendrocyte Differentiation Assay (NPC5) (AID 2284304; active means hit-call score of the fitted dose curve at least 0.9, where 1 is the maximum;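 further: primary human fetal neural progenitor spheres plated to migrate and differentiate; share of O4-positive cells among Hoechst nuclei found by CNN image analysis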). An outline of the steps:
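After plating on poly-D-lysine/laminin, fetal-derived hNPC spheres differentiated for 120 h at 37C in compound-containing N2 medium, refreshed by half on day 3. O4 immunostaining over Hoechst nuclei in the migration zone gave oligodendrocyte percentage relative to DMSO.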

The nature of assay [18]: IUF_NPC4_neurite_area_120hr: Leibniz Research Institute for Environmental Medicine (IUF) 120-hour Neuronal Morphology Assay for Neurite Area (NPC4) (AID 2284305; active means hit-call score of the fitted dose curve at least 0.9, where 1 is the maximum). The method in brief:
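Human fetal cortex-derived neural progenitor spheres (0.3 mm, GW 16-19) plated on poly-D-lysine/laminin in N2 differentiation medium and exposed from day 0 for 120 h across 7 concentrations plus solvent control. Neurite area is mean pixel area per TUBB3-positive neuron via skeletonization, analysed relative to DMSO.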

Assay [19] can be described thus: IUF_NPC2-5_cytotoxicity_72hr: Cytotoxicity Assessment at 72 hours in the Leibniz Research Institute for Environmental Medicine (IUF) Neural Progenitor Cell Migration and Differentiation Assay for Cytotoxicity (NPC2-5) (AID 2284306; active means hit-call score of the fitted dose curve at least 0.9, where 1 is the maximum;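 further: LDH release into supernatant measured by resorufin fluorescence marking membrane damage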). The method in brief:
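Human fetal (GW 16-19) neural progenitor spheres, 0.3 mm, plated on poly-D-lysine/laminin in N2 differentiation medium and exposed from day 0 to 7 concentrations plus solvent control (DMSO ≤0.1%). LDH-dependent resazurin-to-resorufin fluorescence in supernatant at 72 h.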

Several values for one entry are separate records, joined by “and”; a condition that tells them apart may be missing. Identical values can stand only once. Inconclusive results are not listed. A structure can be active in one record and inactive in another. Activity calls are given as the source filed them. How the source made its calls, unless noted: active means hit-call score of the fitted dose curve at least 0.9, where 1 is the maximum; inactive means score below 0.9.

E-selectin (Homo sapiens), sequence (P16581 whole entry, looked up): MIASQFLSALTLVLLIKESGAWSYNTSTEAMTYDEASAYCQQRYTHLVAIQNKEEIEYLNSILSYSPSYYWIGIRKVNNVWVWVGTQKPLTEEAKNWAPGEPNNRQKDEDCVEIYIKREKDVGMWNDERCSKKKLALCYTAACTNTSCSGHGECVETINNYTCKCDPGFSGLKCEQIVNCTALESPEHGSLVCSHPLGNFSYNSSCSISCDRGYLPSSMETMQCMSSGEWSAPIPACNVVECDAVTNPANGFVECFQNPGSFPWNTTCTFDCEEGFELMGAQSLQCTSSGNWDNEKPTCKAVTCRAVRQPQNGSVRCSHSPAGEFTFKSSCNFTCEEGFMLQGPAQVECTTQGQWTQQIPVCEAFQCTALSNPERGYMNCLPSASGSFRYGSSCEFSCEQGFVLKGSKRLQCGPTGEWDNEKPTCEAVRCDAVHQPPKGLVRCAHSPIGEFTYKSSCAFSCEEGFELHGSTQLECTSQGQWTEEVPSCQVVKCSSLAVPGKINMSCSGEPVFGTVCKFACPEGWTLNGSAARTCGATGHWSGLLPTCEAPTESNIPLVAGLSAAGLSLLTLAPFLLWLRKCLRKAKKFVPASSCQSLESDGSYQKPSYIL

As for `O=P(O)(O)CCC(F)(F)C(F)(F)C(F)(F)C(F)(F)C(F)(F)C(F)(F)F`, the result in assay [1], in assay [2], in assay [3], in assay [4], in assay [5] and in assay [6] was inactive. In addition, the outcome in assay [7] is “inactive”; in assay [8] it was “inactive”; in [9], “inactive”; in assay [10], “inactive”; with CD69, CD69 (gene 969), “inactive”. For the same compound, the AC50 in assay [10] was 0.219 µM (active).

Take `OCC(F)(F)C(F)(F)C(F)(F)C(F)(F)C(F)(F)C(F)(F)C(F)(F)C(F)(F)C(F)(F)C(F)(F)C(F)(F)F`: the result in assay [1], in assay [2], in assay [3], in assay [4], in [6] and in assay [7] was inactive. Besides, the outcome was “inactive” in [8]; “inactive” in assay [10]; “inactive” in the assay with CD69, CD69 (gene 969). The AC50 in assay [5] was 155 nM (active) and 396 nM (active); in [8] it was 835 nM (active); in [9], 550 nM (active) and 521 nM (active).

Consider `O=C(O)CCC(F)(F)C(F)(F)C(F)(F)C(F)(F)C(F)(F)C(F)(F)F`, for which the result in assay [1], in [2], in [3], in [5], in [6] and in [7] was inactive. Also, the outcome is “inactive” in [9]; “inactive” in assay [10]; “inactive” with CD69, CD69 (gene 969). In addition, the AC50 in [4] is 5.95 µM (active) and 16.4 µM (active) and 20.5 µM (active); in assay [8], 38 µM (active) and 30 µM (active).

`CCCCCCCCCCCC`: the AC50 in assay [1] is 11.1 µM (active) and 7.93 µM (active); in [2], 11.7 µM (active) and 10.3 µM (active); in assay [3] it was 12.6 µM (active) and 5.39 µM (active); in assay [10], 35.4 µM (active); with CD69, CD69 (gene 969), 30.1 µM (active). In addition, the outcome in assay [10] was “inactive”; with CD69, CD69 (gene 969), “inactive”.

In the case of `CC(=O)Nc1ccc(O)cc1`, the outcome in [11], in assay [12], in assay [13], in [14], in assay [15] and in assay [16] was inactive. Also, the compound was classed as inactive in assay [17], in assay [18] and in assay [19].

Regarding `Oc1c(Cl)cc(Cl)cc1Sc1cc(Cl)cc(Cl)c1O`, the AC50 in [1] is 2.54 µM (active) and 3.14 µM (active); in assay [2], 2.56 µM (active) and 2.73 µM (active); in assay [3] it was 2.33 µM (active) and 1.67 µM (active); in the assay with CD69, CD69 (gene 969), 24.3 µM (active) and 27.4 µM (active). For the same compound, in assay [10], the outcome was inactive.

For the compound `Oc1ccc(Cc2ccccc2O)cc1`, the outcome was “inactive” in [1]; “inactive” in [2]; “inactive” in assay [3]; “inactive” in assay [10]; “inactive” with CD69, CD69 (gene 969).

For `CN(CCO)S(=O)(=O)C(F)(F)C(F)(F)C(F)(F)C(F)(F)C(F)(F)C(F)(F)C(F)(F)C(F)(F)F`, the AC50 in [1] is 74.2 nM (active); in assay [3], 30.1 nM (active) and 23.8 nM (active). The outcome in assay [1], in [2], in [4], in assay [5], in assay [6] and in assay [7] was inactive. Moreover, the outcome in assay [8] is “inactive”; in assay [9], “inactive”; in assay [10], “inactive”; with CD69, CD69 (gene 969) it was “inactive”.

For `CN(Cc1cnc2nc(N)nc(N)c2n1)c1ccc(C(=O)N[C@@H](CCC(=O)O)C(=O)O)cc1`, the figures for the AC50 in assay [1] and in [9] were 607 nM (active) and 3.26 µM (active), respectively. The result in assay [1], in assay [2], in [3], in [4], in [5] and in assay [6] was inactive. For the same compound, the outcome in assay [7] was “inactive”; in assay [8], “inactive”; in assay [9], “inactive”; in assay [10], “inactive”; in the assay with CD69, CD69 (gene 969), “inactive”.

With `O=C(O)CCC(F)(F)C(F)(F)C(F)(F)C(F)(F)C(F)(F)F`, the result in [1], in assay [2], in assay [3], in assay [4], in [5] and in [6] was inactive. Moreover, the outcome in assay [7] is “inactive”; in assay [8] it was “inactive”; in assay [9], “inactive”; in [10], “inactive”; with CD69, CD69 (gene 969), “inactive”. For the same compound, the AC50 was 9.45 µM (active) in assay [4] and 5.95 µM (active) in the assay with CD69, CD69 (gene 969).

What is called AC50 is the concentration giving half of the maximal activity seen.

These data come from PubChem BioAssay (EPA / NIEHS).
